Experimental data from PubChem BioAssay (NCI).
The panel holds about 79,000 compounds, 15% with a hit somewhere; the sample as a whole holds those more often. Values without a mark were called inactive. Activity calls are given as the source filed them. Cut-off read from the data, not from the text of the source: active = growth inhibition above about 70%; inactive = the rest.

Legend:
[1] = NCI Yeast Anticancer Drug Screen. Data for the rad50 strain (AID 155);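 note: 0% = growth of vehicle-only cultures of the same strain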; details: S. cerevisiae rad50 strain growth inhibition; at 50.0 µM; hits give high values
Procedure, shortened: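 Growth of the mutant yeast was measured after compound exposure and referenced to vehicle-treated cultures.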

[2] = NCI Yeast Anticancer Drug Screen. Data for the mec2-1 strain (AID 157); details: S. cerevisiae mec2-1 strain, at 50.0 µM, hits give high values
Procedure, shortened: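 Test agents were screened against the mec2-1 yeast strain, with defined DNA repair or cell cycle alteration. Growth was scored as inhibition against vehicle-only controls.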

[3] = NCI Yeast Anticancer Drug Screen. Data for the sgs1 mgt1 strain (AID 161);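 note: 0% = growth of cultures given vehicle only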; details: S. cerevisiae sgs1 mgt1 strain, at 50.0 µM, hits give high values
Procedure, shortened: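 Genetically altered yeast, compound exposure, growth inhibition relative to vehicle.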

[4] = NCI Yeast Anticancer Drug Screen. Data for the cln2 rad14 strain (AID 165);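 note: 0% = growth equal to vehicle treated cultures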; details: S. cerevisiae cln2 rad14 strain, at 50.0 µM, hits give high values
Procedure, shortened: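 Growth of compound-exposed yeast (cln2 rad14 genotype) measured and expressed as inhibition relative to vehicle.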

[5] = NCI Yeast Anticancer Drug Screen. Data for the bub3 strain (AID 167); details: S. cerevisiae bub3 mutant strain, at 50.0 µM, hits give high values
Procedure, shortened: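 Whole-cell yeast assay. The mutant strain was incubated with compounds, and growth inhibition was determined by comparison with vehicle-treated cells.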

[6] = NCI Yeast Anticancer Drug Screen. Data for the mlh1 rad18 strain (AID 175); details: S. cerevisiae mlh1 rad18 strain growth inhibition; at 50.0 µM; hits give high values
Procedure, shortened: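 In this whole-cell yeast screen, a strain with altered DNA damage repair is challenged with compound, and its growth is measured against matched vehicle-treated controls.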

COC(=O)Nc1ccc(NC(=O)c2cscn2)c(NC(=O)OC)n1
growth inhibition [1]: 1.55% | growth inhibition [2]: 2.7% | growth inhibition [3]: -2.3% | growth inhibition [4]: -4.05% | growth inhibition [5]: 5.75% | growth inhibition [6]: -3.45%

O=C(O)CC(NC(=O)CP(=O)(O)O)C(=O)O (centres undefined)
growth inhibition [1]: -9.4% | growth inhibition [2]: -21.9% | growth inhibition [3]: -10.6% | growth inhibition [4]: 2% | growth inhibition [5]: -8.5% | growth inhibition [6]: -13.1%

Cc1cc(Cl)ccc1OCCCC(=O)NC(Cc1c[nH]c2ccccc12)C(=O)O (centres undefined)
growth inhibition [1]: 3.35% | growth inhibition [2]: 2.9% | growth inhibition [3]: 17.7% | growth inhibition [4]: 22.4% | growth inhibition [5]: -2.4% | growth inhibition [6]: 9.35%

O=C1CCSSCCC(=O)NCCCN1
growth inhibition [1]: 1% | growth inhibition [2]: -5.3% | growth inhibition [3]: -24.4% | growth inhibition [4]: 15.2% | growth inhibition [5]: -24.1% | growth inhibition [6]: -6.3%

O=C(O)/C=C/C(=O)Nc1cc(Cl)cc2c1-c1c(Cl)cc(Cl)cc1C2O (centres undefined)
growth inhibition [1]: 83.7% (active) | growth inhibition [2]: 54% | growth inhibition [3]: 84% (active) | growth inhibition [4]: -5.45% | growth inhibition [5]: 11.3% | growth inhibition [6]: 51.9%

NC(=S)N/N=C/c1ncccc1N
growth inhibition [1]: 14.8% | growth inhibition [2]: 50.6% | growth inhibition [3]: 39.2% | growth inhibition [4]: 35% | growth inhibition [5]: 34.9% | growth inhibition [6]: -21.7%

CC(=O)N(C(C)=O)n1c(Cc2ccc(Cl)cc2)nn(C(C)=O)c1=O
growth inhibition [1]: 7.85% | growth inhibition [2]: -15.1% | growth inhibition [3]: -9.2% | growth inhibition [4]: 4.5% | growth inhibition [5]: 10.7% | growth inhibition [6]: -7.6%

CCOC(=O)c1nc2ccccc2nc1NCc1ccc(Cl)cc1Cl
growth inhibition [1]: 6.45% | growth inhibition [2]: 19% | growth inhibition [3]: -24.7% | growth inhibition [4]: 8% | growth inhibition [5]: -16.6% | growth inhibition [6]: -30.9%

Clc1ccc(N=C2c3ccccc3CN2c2ccc(Cl)cc2)cc1
growth inhibition [1]: -32.6% | growth inhibition [2]: -20.1% | growth inhibition [3]: -14.4% | growth inhibition [4]: -4.85% | growth inhibition [5]: -22.3% | growth inhibition [6]: -13.9%

OC(c1ccccc1)(c1ccc(-c2ccccc2)cc1)c1cccc2ccccc12 (centres undefined)
growth inhibition [1]: 28.3% | growth inhibition [2]: -14.2% | growth inhibition [3]: 21.8% | growth inhibition [4]: 9.2% | growth inhibition [5]: -2.6% | growth inhibition [6]: 5.35%

CCOC(=O)/N=[N+](\[O-])c1ccccc1
growth inhibition [1]: 64.5% | growth inhibition [2]: 46.9% | growth inhibition [3]: 57.6% | growth inhibition [4]: 11.9% | growth inhibition [5]: 41.5% | growth inhibition [6]: 86.8% (active)

CC(=O)OC1C(COC(=O)c2ccccc2)OC(Nc2ncc(-c3ccc(Br)cc3)s2)C(OC(=O)c2ccccc2)C1OC(=O)c1ccccc1 (centres undefined)
growth inhibition [1]: 1.05% | growth inhibition [2]: 15.4% | growth inhibition [3]: -5.9% | growth inhibition [4]: 31.9% | growth inhibition [5]: -3.55% | growth inhibition [6]: -39.9%

COc1cc(OC)c([N+](=O)[O-])cc1/C=C/C(=O)O
growth inhibition [1]: -5.25% | growth inhibition [2]: -3.35% | growth inhibition [3]: 8% | growth inhibition [4]: 6.15% | growth inhibition [5]: 9.95% | growth inhibition [6]: 4.05%

COc1ccccc1C1c2cc3c(cc2OC(C)(OC)C1C)OCO3 (centres undefined)
growth inhibition [1]: -3.4% | growth inhibition [2]: -17.2% | growth inhibition [3]: 18.1% | growth inhibition [4]: -12.7% | growth inhibition [5]: -10.2% | growth inhibition [6]: 14.1%

CN(C)C=Nc1cc2c(cc1Br)-c1ccccc1C2=O
growth inhibition [1]: 3.05% | growth inhibition [2]: 10.3% | growth inhibition [3]: 4.4% | growth inhibition [4]: -0.45% | growth inhibition [5]: 2% | growth inhibition [6]: -15.7%

Cc1ccc2[nH]c(-c3ccccc3)cc2c1
growth inhibition [1]: -1.85% | growth inhibition [2]: -21.6% | growth inhibition [3]: -10.6% | growth inhibition [4]: -27.8% | growth inhibition [5]: -8.15% | growth inhibition [6]: -9.8%

COc1ccc2c(c1)/C(=C/c1cc(OC)c(OC)c(OC)c1)C(=O)N2
growth inhibition [1]: 4.3% | growth inhibition [2]: -27.2% | growth inhibition [3]: -8.7% | growth inhibition [4]: -1.4% | growth inhibition [5]: 1.2% | growth inhibition [6]: 2.85%

CC(Nc1cccc(Cl)c1)c1ccncc1 (centres undefined)
growth inhibition [1]: 4.05% | growth inhibition [2]: 12% | growth inhibition [3]: -15.2% | growth inhibition [4]: -5.55% | growth inhibition [5]: 24.6% | growth inhibition [6]: -11.4%

COC(=O)C1C=CN(N(C)C)C2=C1C(=O)c1c(O)cccc1C2=O (centres undefined)
growth inhibition [1]: 86% (active) | growth inhibition [2]: 93% (active) | growth inhibition [3]: 89.2% (active) | growth inhibition [4]: 88.1% (active) | growth inhibition [5]: 89.5% (active) | growth inhibition [6]: 90.2% (active)

CCCCCCn1cnc2c(=O)[nH]c(N)nc21
growth inhibition [1]: -2% | growth inhibition [2]: 3.5% | growth inhibition [3]: -17.2% | growth inhibition [4]: -7.05% | growth inhibition [5]: -8.65% | growth inhibition [6]: -10.2%

c1ccc2[nH]c(-c3nc4ccccc4s3)cc2c1
growth inhibition [1]: -3.75% | growth inhibition [2]: -4.45% | growth inhibition [3]: 0.05% | growth inhibition [4]: -60.1% | growth inhibition [5]: -12% | growth inhibition [6]: 1.25%

C1C2CC3(CO3)C1C1OC21 (centres undefined)
growth inhibition [1]: -39.4% | growth inhibition [2]: -13.8% | growth inhibition [3]: -26.1% | growth inhibition [4]: 3.85% | growth inhibition [5]: -22.2% | growth inhibition [6]: -10.8%

CC(C)(C)C(=O)NO
growth inhibition [1]: -12.6% | growth inhibition [2]: -12.1% | growth inhibition [3]: -13.6% | growth inhibition [4]: 6.8% | growth inhibition [5]: 4.5% | growth inhibition [6]: -0.3%

CCC(=O)c1ccc2c(ccc3ccccc32)c1O
growth inhibition [1]: -18.3% | growth inhibition [2]: -6.8% | growth inhibition [3]: -4.15% | growth inhibition [4]: -22.1% | growth inhibition [5]: 2.85% | growth inhibition [6]: -11.6%

COC(=O)N(c1ccccc1)c1ccccn1
growth inhibition [1]: -16.6% | growth inhibition [2]: -9.95% | growth inhibition [3]: -10.2% | growth inhibition [4]: 10.7% | growth inhibition [5]: 4.3% | growth inhibition [6]: -22.6%

CCCCc1ccncc1
growth inhibition [1]: 5.3% | growth inhibition [2]: 4.55% | growth inhibition [3]: 18.6% | growth inhibition [4]: -25.9% | growth inhibition [5]: 8.55% | growth inhibition [6]: 19.6%

CC1C(=O)C(O)CC2C1(C)CCC1C2(C)CCC2(C)C3CC(C)(C)CCC3(C)CCC12C (centres undefined)
growth inhibition [1]: -7.2% | growth inhibition [2]: -2.6% | growth inhibition [3]: -6.45% | growth inhibition [4]: 1.2% | growth inhibition [5]: 5.45% | growth inhibition [6]: -4.7%

O=[N+]([O-])c1ccc2c(c1)C(O)c1ccccc1-2 (centres undefined)
growth inhibition [1]: 35.6% | growth inhibition [2]: 24.6% | growth inhibition [3]: 12.9% | growth inhibition [4]: 26.9% | growth inhibition [5]: 26.2% | growth inhibition [6]: 29.1%

COc1ccc(CCn2cnc3ccccc32)cc1
growth inhibition [1]: -44.1% | growth inhibition [2]: -34.6% | growth inhibition [3]: -34.5% | growth inhibition [4]: -4.05% | growth inhibition [5]: -11.4% | growth inhibition [6]: -18.9%

O=Cc1cc2c(cc1-c1cc3c(cc1C=O)OCO3)OCO2
growth inhibition [1]: -3.4% | growth inhibition [2]: 8.25% | growth inhibition [3]: 6.6% | growth inhibition [4]: 9.85% | growth inhibition [5]: 13.1% | growth inhibition [6]: 0.75%

CN(C)c1cc2c(cc1N(C)C)-c1ccccc1C2
growth inhibition [1]: 9.85% | growth inhibition [2]: 6.5% | growth inhibition [3]: 13.9% | growth inhibition [4]: -0.2% | growth inhibition [5]: 10.1% | growth inhibition [6]: 28.9%

CCCCCCCCCCCCCOCC(=O)OC
growth inhibition [1]: -0.75% | growth inhibition [2]: 20.8% | growth inhibition [3]: -4.9% | growth inhibition [4]: -29% | growth inhibition [5]: 12.9% | growth inhibition [6]: 1.6%

CC(C)(C)C(=O)C(Cc1ccccc1)C(=O)C(C)(C)C
growth inhibition [1]: 2.6% | growth inhibition [2]: -11.8% | growth inhibition [3]: 2.15% | growth inhibition [4]: 16.8% | growth inhibition [5]: 5.45% | growth inhibition [6]: -1.95%

CC[N+](CC)(CC)CCO
growth inhibition [1]: -11.6% | growth inhibition [2]: -23.6% | growth inhibition [3]: -10.9% | growth inhibition [4]: 20.7% | growth inhibition [5]: -11.5% | growth inhibition [6]: -18.5%

Cc1c(C(=O)Nc2ccc(Cl)c(C(F)(F)F)c2)oc2cc(O)ccc2/c1=N\NC(N)=S
growth inhibition [1]: -12.3% | growth inhibition [2]: -14.4% | growth inhibition [3]: -23.6% | growth inhibition [4]: -7.85% | growth inhibition [5]: -7.35% | growth inhibition [6]: -17.4%

COC(=O)C(NC(=O)c1ccccc1)C(c1c(O)cc(O)cc1O)P(=O)(OC)OC (centres undefined)
growth inhibition [1]: -4.75% | growth inhibition [2]: 10.3% | growth inhibition [3]: 12.4% | growth inhibition [4]: 3.35% | growth inhibition [5]: 1% | growth inhibition [6]: 18%

NC(=O)C(Cc1ccc(O)cc1)NC(=O)c1cccnc1 (centres undefined)
growth inhibition [1]: -7.3% | growth inhibition [2]: 0.7% | growth inhibition [3]: -0.95% | growth inhibition [4]: -2.05% | growth inhibition [5]: -9.05% | growth inhibition [6]: 4.35%

Fc1cccc(C(Nc2nncs2)Nc2nncs2)c1
growth inhibition [1]: 14.1% | growth inhibition [2]: -0.1% | growth inhibition [3]: -1.7% | growth inhibition [4]: -11.6% | growth inhibition [5]: -3.8% | growth inhibition [6]: -4.35%

CC(C)C1CCC(C)(C(N)=O)C1 (centres undefined)
growth inhibition [1]: 8.2% | growth inhibition [2]: 2.65% | growth inhibition [3]: -1.3% | growth inhibition [4]: -23.4% | growth inhibition [5]: -8.25% | growth inhibition [6]: -2.1%

COc1ccc(C(O)C(=O)c2nc3ccc(Cl)cc3[nH]c2=O)cc1 (centres undefined)
growth inhibition [1]: -30.1% | growth inhibition [2]: -28.6% | growth inhibition [3]: -22.2% | growth inhibition [4]: -33.7% | growth inhibition [6]: -20.2%

CCOC(=O)C(=CNC(=S)Nc1ccc(OCC)cc1)C(=O)OCC
growth inhibition [1]: -9.75% | growth inhibition [2]: -24.5% | growth inhibition [3]: -7.85% | growth inhibition [4]: -16.3% | growth inhibition [6]: 6.05%

CC(=O)Nc1ccccc1Cc1nc2ccccc2c(=O)[nH]1
growth inhibition [1]: 15.7% | growth inhibition [2]: 12.6% | growth inhibition [3]: 25.1% | growth inhibition [4]: 7.9% | growth inhibition [6]: 16.8%
